# Data published in article PMC7862700, “An all-to-all approach to the identification of sequence-specific readers for epigenetic DNA modifications on cytosine”.
# Key:
# Test in all cases: DAPPL (digital affinity profiling via proximity ligation, sequencing); 10 mM Tris-HCl pH 7.5, 50 mM NaCl, 1 mM DTT, 4% glycerol, room temperature, 30 min; GST-TFs on glutathione beads, 16-mer random dsDNA library, 0.1% formaldehyde crosslink after washing; high values mean tight binding
# Details in all cases: protein: recombinant; tags: N-terminal GST; dsDNA, one strand shown
# [1] = target: T1, FLI1 (Homo sapiens, UniProt Q01543 1-452)
# T1 sequence: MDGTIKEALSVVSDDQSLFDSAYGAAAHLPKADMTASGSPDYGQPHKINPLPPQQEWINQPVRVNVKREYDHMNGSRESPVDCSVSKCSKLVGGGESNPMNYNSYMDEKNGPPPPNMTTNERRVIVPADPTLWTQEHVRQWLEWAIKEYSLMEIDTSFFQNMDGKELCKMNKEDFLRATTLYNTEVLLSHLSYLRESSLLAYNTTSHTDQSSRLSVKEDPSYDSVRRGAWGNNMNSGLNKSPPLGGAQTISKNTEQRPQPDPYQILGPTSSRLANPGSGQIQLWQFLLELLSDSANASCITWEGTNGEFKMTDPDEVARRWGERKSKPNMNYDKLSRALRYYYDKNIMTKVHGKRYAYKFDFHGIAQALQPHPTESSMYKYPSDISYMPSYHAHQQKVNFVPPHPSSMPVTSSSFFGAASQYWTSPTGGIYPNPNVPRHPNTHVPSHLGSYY
# Procedure, shortened: (§1)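 Human transcription factors fused to GST were expressed in yeast, captured on glutathione beads, given DNA barcodes and pooled with a GST-only negative control. Pools were incubated with 200 nmole of a 16-mer random double-stranded DNA library in Tris/NaCl/DTT/glycerol buffer at room temperature for 30 min. They were then washed, crosslinked with 0.1% formaldehyde, proximity-ligated (BsaI/T4 ligase, 1 h, 37 °C), PCR-amplified and sequenced on an Illumina NextSeq500. Binding signal is each 6-mer's read frequency for a factor divided by its frequency for the GST control.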
# [2] = target: T2, ELK1 (Homo sapiens, UniProt P19419 1-428)
# T2 sequence: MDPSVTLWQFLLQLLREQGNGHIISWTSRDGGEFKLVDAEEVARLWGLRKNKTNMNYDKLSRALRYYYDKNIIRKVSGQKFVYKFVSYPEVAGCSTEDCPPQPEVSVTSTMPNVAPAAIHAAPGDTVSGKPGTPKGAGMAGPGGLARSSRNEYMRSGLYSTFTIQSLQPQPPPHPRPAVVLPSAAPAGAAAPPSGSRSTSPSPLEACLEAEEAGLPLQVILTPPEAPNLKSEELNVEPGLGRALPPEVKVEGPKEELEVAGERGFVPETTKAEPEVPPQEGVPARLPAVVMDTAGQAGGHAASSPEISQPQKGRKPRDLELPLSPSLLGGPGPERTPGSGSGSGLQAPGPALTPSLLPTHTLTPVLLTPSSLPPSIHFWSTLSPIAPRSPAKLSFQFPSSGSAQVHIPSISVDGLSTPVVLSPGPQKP
# Procedure, shortened: as §1
# [3] = target: T3, GABPA (Homo sapiens, UniProt Q06546 1-454)
# T3 sequence: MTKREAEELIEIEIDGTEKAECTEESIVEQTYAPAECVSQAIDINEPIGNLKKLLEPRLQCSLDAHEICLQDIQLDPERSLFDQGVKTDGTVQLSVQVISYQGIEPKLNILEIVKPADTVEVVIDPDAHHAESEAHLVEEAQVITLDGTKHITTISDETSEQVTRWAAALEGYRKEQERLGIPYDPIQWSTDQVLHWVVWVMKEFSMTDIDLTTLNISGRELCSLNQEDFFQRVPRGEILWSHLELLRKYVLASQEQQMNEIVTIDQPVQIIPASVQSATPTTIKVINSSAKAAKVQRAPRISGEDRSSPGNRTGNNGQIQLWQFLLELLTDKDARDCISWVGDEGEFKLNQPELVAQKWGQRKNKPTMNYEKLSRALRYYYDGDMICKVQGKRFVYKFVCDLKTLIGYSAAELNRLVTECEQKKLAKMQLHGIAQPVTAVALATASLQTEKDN
# Procedure, shortened: as §1
# [4] = target: T4, ERG (Homo sapiens, UniProt P11308 1-479)
# T4 sequence: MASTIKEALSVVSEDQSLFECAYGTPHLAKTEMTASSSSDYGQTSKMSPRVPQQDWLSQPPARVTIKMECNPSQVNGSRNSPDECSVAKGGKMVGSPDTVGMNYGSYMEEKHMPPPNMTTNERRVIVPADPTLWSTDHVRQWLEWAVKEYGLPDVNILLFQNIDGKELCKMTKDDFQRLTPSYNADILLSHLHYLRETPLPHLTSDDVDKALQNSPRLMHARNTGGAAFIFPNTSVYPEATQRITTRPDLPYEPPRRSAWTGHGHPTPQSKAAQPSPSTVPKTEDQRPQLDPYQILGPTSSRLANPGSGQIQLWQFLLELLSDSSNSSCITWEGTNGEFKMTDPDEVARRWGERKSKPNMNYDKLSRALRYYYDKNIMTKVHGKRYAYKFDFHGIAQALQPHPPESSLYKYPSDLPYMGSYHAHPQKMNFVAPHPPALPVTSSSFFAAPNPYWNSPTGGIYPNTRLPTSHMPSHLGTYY
# Procedure, shortened: as §1
# [5] = target: ELF1 (Homo sapiens, UniProt P32519 1-619)
# Chain of ELF1 (P32519 whole entry): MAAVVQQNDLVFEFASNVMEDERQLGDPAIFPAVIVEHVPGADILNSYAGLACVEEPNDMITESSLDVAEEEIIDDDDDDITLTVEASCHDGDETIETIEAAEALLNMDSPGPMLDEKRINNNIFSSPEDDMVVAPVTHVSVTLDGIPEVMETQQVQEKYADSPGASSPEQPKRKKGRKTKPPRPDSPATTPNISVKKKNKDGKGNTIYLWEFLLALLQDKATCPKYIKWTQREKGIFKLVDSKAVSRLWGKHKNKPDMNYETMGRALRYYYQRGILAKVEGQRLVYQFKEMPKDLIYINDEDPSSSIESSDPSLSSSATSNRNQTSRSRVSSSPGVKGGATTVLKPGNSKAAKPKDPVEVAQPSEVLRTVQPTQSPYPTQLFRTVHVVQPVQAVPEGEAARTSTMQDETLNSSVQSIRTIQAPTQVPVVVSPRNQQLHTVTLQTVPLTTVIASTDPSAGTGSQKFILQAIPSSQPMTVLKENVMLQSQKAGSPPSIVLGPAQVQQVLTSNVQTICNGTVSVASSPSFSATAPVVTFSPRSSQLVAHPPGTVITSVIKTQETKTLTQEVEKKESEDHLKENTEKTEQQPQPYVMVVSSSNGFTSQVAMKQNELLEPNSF
# Procedure, shortened: as §1
# [6] = target: T5, EHF (Homo sapiens, UniProt Q9NZC4 1-300)
# T5 sequence: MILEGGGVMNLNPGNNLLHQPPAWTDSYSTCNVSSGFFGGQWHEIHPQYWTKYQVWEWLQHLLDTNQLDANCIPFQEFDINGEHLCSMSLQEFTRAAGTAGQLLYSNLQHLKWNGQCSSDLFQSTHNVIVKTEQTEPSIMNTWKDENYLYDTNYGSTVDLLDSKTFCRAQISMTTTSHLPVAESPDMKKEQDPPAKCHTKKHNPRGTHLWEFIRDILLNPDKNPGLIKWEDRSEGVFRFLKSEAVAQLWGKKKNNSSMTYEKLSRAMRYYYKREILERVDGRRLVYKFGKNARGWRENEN
# Procedure, shortened: as §1
# [7] = target: SPIB (Homo sapiens, UniProt Q01892 1-262)
# Chain of SPIB (Q01892 whole entry): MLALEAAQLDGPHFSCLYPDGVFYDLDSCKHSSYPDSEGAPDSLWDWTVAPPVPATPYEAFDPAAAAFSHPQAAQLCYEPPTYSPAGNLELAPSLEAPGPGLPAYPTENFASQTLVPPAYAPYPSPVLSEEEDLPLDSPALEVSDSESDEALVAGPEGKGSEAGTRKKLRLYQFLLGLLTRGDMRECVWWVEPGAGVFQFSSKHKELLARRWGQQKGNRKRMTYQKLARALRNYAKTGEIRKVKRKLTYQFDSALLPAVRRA
# Procedure, shortened: as §1
# [8] = target: T6, ELK3 (Homo sapiens, UniProt P41970 1-407)
# T6 sequence: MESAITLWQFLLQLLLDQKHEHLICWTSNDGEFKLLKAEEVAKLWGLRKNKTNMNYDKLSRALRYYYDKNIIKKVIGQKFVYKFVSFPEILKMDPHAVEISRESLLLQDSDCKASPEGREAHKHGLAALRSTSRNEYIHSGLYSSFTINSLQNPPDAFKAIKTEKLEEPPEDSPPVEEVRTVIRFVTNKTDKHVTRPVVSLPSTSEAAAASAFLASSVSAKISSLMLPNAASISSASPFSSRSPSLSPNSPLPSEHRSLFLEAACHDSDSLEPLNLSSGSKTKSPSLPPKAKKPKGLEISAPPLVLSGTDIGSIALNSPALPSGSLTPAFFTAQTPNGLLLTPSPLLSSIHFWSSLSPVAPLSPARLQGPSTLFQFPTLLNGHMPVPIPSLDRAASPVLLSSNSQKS
# Procedure, shortened: as §1
# [9] = target: T7, SPIC (Homo sapiens, UniProt Q8N5J4 1-248)
# T7 sequence: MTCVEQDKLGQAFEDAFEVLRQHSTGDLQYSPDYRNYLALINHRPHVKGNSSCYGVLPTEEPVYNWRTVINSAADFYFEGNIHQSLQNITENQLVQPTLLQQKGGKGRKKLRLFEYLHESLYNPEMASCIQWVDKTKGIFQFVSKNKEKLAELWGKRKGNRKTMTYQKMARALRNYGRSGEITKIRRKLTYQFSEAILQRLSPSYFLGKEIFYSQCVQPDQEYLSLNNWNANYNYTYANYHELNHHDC
# Procedure, shortened: as §1
# [10] = target: ELF4 (Homo sapiens, UniProt Q99607 1-663)
# Chain of ELF4 (Q99607 whole entry): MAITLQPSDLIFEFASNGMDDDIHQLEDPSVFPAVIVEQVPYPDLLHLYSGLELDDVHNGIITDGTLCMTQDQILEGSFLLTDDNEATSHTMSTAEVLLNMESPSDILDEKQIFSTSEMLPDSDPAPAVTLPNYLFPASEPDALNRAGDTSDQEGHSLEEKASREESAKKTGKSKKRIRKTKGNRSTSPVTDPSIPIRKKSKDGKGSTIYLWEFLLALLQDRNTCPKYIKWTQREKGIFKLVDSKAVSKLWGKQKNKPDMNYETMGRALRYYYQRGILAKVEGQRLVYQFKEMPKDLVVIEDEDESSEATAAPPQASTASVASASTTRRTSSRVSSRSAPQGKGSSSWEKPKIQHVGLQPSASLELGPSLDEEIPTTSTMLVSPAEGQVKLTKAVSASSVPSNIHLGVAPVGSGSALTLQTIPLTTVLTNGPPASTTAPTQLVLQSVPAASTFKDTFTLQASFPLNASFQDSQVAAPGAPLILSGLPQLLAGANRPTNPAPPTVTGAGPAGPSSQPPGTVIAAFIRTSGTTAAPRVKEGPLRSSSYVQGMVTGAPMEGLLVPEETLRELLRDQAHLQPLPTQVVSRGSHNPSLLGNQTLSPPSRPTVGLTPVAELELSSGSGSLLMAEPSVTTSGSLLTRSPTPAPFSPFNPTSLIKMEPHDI
# Procedure, shortened: as §1
sequence,measurement,setting,value
CGTTTA,binding signal,[1],"1.08 fold enrichment (6-mer frequency, TF over GST control)"
same,binding signal,[2],"1.08 fold enrichment (6-mer frequency, TF over GST control)"
same,binding signal,[3],"1.13 fold enrichment (6-mer frequency, TF over GST control)"
same,binding signal,[4],"1.05 fold enrichment (6-mer frequency, TF over GST control)"
same,binding signal,[5],"1.06 fold enrichment (6-mer frequency, TF over GST control)"
same,binding signal,[6],"1.06 fold enrichment (6-mer frequency, TF over GST control)"
same,binding signal,[7],"1.11 fold enrichment (6-mer frequency, TF over GST control)"
same,binding signal,[8],"1.12 fold enrichment (6-mer frequency, TF over GST control)"
same,binding signal,[9],"1.03 fold enrichment (6-mer frequency, TF over GST control)"
same,binding signal,[10],"1.07 fold enrichment (6-mer frequency, TF over GST control)"
